From PubChem BioAssay
12-LOX inh: Primary qHTS assay for inhibitors of human arachidonate 12S-lipoxygenase (ALOX12): Round 2 | Polyunsaturated fatty acid lipoxygenase ALOX12 (Homo sapiens), P18054 | purified 12hLO, xylenol orange hydroperoxide absorbance | Potency, µM (highest dose often 108 µM), without a hit: at the top dose activity change, negative = inhibition, usual class: inhibitors | 580,000 tested, 1.1% active | AID 1671190, 2021; further: potency means the concentration at half of the fitted maximal effect
Target sequence (P18054 whole entry, looked up): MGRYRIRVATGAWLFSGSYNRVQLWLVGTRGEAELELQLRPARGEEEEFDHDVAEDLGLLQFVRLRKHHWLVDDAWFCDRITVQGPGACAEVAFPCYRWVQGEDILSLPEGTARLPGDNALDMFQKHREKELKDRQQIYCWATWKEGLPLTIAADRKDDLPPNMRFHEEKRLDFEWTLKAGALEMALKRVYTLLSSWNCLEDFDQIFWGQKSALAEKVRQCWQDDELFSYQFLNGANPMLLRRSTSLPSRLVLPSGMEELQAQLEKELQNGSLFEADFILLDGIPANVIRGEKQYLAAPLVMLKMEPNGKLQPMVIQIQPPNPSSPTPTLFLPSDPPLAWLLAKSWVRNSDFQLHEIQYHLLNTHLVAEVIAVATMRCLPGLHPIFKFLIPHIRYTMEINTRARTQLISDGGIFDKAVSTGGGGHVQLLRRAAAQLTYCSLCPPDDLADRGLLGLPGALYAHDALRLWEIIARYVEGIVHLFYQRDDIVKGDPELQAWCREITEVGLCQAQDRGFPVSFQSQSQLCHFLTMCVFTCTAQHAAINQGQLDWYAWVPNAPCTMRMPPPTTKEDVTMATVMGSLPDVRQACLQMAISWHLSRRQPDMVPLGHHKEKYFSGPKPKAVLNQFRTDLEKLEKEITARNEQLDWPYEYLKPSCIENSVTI
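Hydroperoxide product was detected by ferrous iron/xylenol orange as the 573 to 405 nm absorbance ratio. Arachidonic acid at 40 uM (final) was turned over for 30 min at room temperature by 150 nM human 12hLO, pH 7.0 Hepes buffer, after 15 min compound preincubation.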
DT40 TDP1 CPT: qHTS for Inhibitors of human tyrosyl-DNA phosphodiesterase 1 (TDP1): qHTS in cells in presence of CPT; Potency, µM (highest dose often 46.2 µM), without a hit: at the highest dose activity change, negative = growth inhibition, usual class: inhibitors; chicken DT40 Tdp1-/-;hTDP1 cells + 20 nM CPT, ATP luminescence, 48 h; AID 686979, 2013; 420,000 tested, 12% active; further: potency means the concentration at half of the fitted maximal effect; nearly all actives have a fitted effect of over 55% in size
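Cell growth measured by CellTiter-Glo luminescence after a minimum 48 h, 37 C compound exposure with 20 nM CPT in Tdp1-knockout DT40 cells stably expressing hTDP1, seeded 400/well; qHTS titration format.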
HT1080 IDH1KD tx: qHTS for induction of synthetic lethality in tumor cells producing 2HG: qHTS for the HT-1080-IDH1KD cell line | HT-1080 IDH1 knockdown viability, ATP luminescence, 48 h | 360,000 tested, 2% active | AID 686971, 2013 | Potency, µM (highest dose often 46.1 µM), for the others: at the top dose activity, negative = toxicity, most hits filed as cytotoxic;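 further: potency means the concentration at half of the fitted maximal effect; 0% = DMSO wells and -100% = cell-free medium wells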
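CellTiter-Glo luminescence after 48 h compound exposure at 37 degrees C of IDH1-knockdown HT-1080 cells in 5% FBS RPMI. %Activity scaled between DMSO wells and cell-free media wells, with curves fitted and assigned curve classes.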
IL-1B inflam inh: qHTS for Inhibitors of Inflammasome Signaling: IL-1-beta AlphaLISA Primary Screen | THP-1 LPS/ATP IL-1B secretion, AlphaLISA, 16 h; active compounds read low | 360,000 tested, 4.7% active | activity change, % at 57.5 µM; in the data active means activity change below about -50%; inconclusive means mostly about -30% to -49%
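Secreted IL-1B measured by AlphaLISA bead assay after 16 h compound exposure of THP-1 cells; compounds (final up to 57.5 uM) added 1 h before LPS (250 ng/mL) and ATP (1.25 mM) stimulation; lower signal means less secretion.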
DT40 TDP1 no CPT: qHTS for Inhibitors of human tyrosyl-DNA phosphodiesterase 1 (TDP1): qHTS in cells in absence of CPT | DT40 Tdp1-/- hTDP1 cells, no CPT, ATP luminescence, 48 h | Potency, µM (series often up to 46.2 µM), inactives show at the highest dose activity change, negative = growth inhibition, most hits filed as inhibitors | 420,000 tested, 15% active; further: potency means the concentration at half of the fitted maximal effect; nearly all actives have a fitted effect of over 55% in size
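Growth of hTDP1-complemented DT40 Tdp1-knockout cells is measured by ATP luminescence after at least 48 hr compound exposure at 37 °C, with DMSO substituting for the 20 nM CPT used in the parallel screen.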
HT1080-NT tox: qHTS for induction of synthetic lethality in tumor cells producing 2HG: qHTS for the HT-1080-NT fibrosarcoma cell line; HT-1080-NT fibrosarcoma viability, CellTiter-Glo ATP luminescence, 48 h; Potency, µM (top dose mostly 46.1 µM), for inactives: at the highest dose activity, negative = less viability, actives largely listed as cytotoxic; 360,000 tested, 1.6% active; AID 686970, 2013;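 further: NT is the 2HG producing partner of a matched IDH1 knockdown line; potency means the concentration at half of the fitted maximal effect; 0% = DMSO-treated cells and -100% = media-only wells without cells; nearly all actives have a fitted effect of over 55% in size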
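Toxicity toward the 2HG-producing NT line was scored as %Activity, normalised to DMSO and no-cell wells, from CellTiter-Glo luminescence after 48 hours' treatment.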
* marks the source's active call; other numbers are inactive results; ? = inconclusive; . = not tested or not shown; [ ] = remark or other dose. The sample as a whole holds a higher share of hits than the screen did. Unless noted, the call rests on the fitted dose curve; in most records, active means well fitted curve in the direction sought with a large enough effect; inconclusive means small, poorly fitted or top-dose-only effect, or another doubt; inactive means no such curve, though single readings can be large; an effect the other way counts as inactive or inconclusive. Unless noted, on the % scale 0 is the no-effect control and ±100 the full control effect.

SMILES | 12-LOX inh | DT40 TDP1 CPT | HT1080 IDH1KD tx | IL-1B inflam inh | DT40 TDP1 no CPT | HT1080-NT tox
CC(C)n1c(N2CCN(C(=O)N3CCCCC3)CC2)nc2ccccc21 | 53% | 13µM* | 4% | 13 | ? | 8%
Nc1ccc(Nc2ccc([N+](=O)[O-])cc2[N+](=O)[O-])cc1 | -25% | ? | -7% | -25 | -22% | -9%
Cc1ccc(Cl)cc1N1CCN(C(=O)CCC(=O)Nc2ccc3nc(N4CCC(C)CC4)cc(C)c3c2)CC1 | 0% | 23µM* | . | . | 13µM* | .
Cc1cccc2cc(C#N)c(SCC(=O)N3CC(=O)Nc4ccccc43)nc12 | -22% | 2.6µM* | ? | 74 | 2.1µM* | ?
O=C(Nc1cccc(-c2nc3ccccc3s2)c1)c1cc(=O)c2ccccc2o1 | -5% | ? | 14% | 0 | 2.1µM* | 8%
COc1cccc(CCC(=O)N2CCC3(CC2)NC(=O)N(c2ccccc2)N3)c1 | 2.5µM* | . | . | . | . | .
CC(=O)N1c2ccc3ccccc3c2C(C)CC12CCCCC2 (stereo not drawn) | 7% | ? | ? | 6 | ? | ?
C(#Cc1ccccc1)C[N+]1(CC#Cc2ccccc2)CCCC1 | 41% | 1.8µM* | ? | ? | 1µM* | -21%
CC(SC1CCCC1)C(=O)Nc1cccc(Cl)c1Cl (stereo not drawn) | -20% | . | . | . | . | .
CCCCCCc1nc2ccccc2c(=O)n1NC(=O)c1c(O)c2c(n(CC(C)C)c1=O)CCCC2 | -16% | 4.6µM* | -30% | -13 | 3.3µM* | -13%
CCc1nc2c(c(-c3ccc(Cl)cc3)n1)CCN([S+](=O)([O-])c1ccccc1)CC2 | 41% | . | . | . | . | .
CC(C)N(Cc1nccn1C)C(=O)c1cc(COc2ccc3ncccc3c2)on1 | -15% | ? | -26% | 30 | 10µM* | ?
CCC(=O)N1CCC2(CC1)CC(N1CCCCC1)CCO2 (stereo not drawn) | 36% | . | . | . | . | .
COc1cc(C2CC(=O)Oc3c2c(=O)[nH]c2ccccc32)cc2c1OCO2 (stereo not drawn) | 17% | . | . | . | . | .
COc1ccccc1-c1noc2nc(OCc3ccc(F)cc3)ccc12 | 11% | . | . | . | . | .
COC(=O)c1ccc2c(c1)N(Cc1nc(-c3ccc(Cl)cc3)oc1C)C(=O)C1CCCN21 (stereo not drawn) | ? | 21µM* | -22% | 20 | ? | -5%
C/C(=N\NC(=S)NC(C)C)c1ccc2c(c1)OCCO2 | ? | 1.3µM* | -3% | -79* | 6.5µM* | 10%
N#Cc1nc(-c2ccccc2F)oc1NCc1ccccc1Cl | -28% | . | . | . | . | .
Cc1ccc(CNC(=O)[C@H]2C[C@@H]2[C@H](NP(=O)(c2ccccc2)c2ccccc2)c2ccccc2)o1 | -9% | ? | 0% | 13 | 21µM* | -9%
CC1CCN(C(=O)c2ccccc2NC(=O)c2nsc3ccccc23)CC1 | -17% | -20% | . | . | -24% | .
CCOc1ccccc1C(=O)N[C@H](C(=O)Nc1nc2c(s1)CCCC2)C(C)C | -5% | 16µM* | ? | ? | 18µM* | ?
O=C1N2CCCC2CN1C1CCN(Cc2ccccc2C(F)(F)F)CC1 (stereo not drawn) | 5% | . | . | . | . | .
COc1ccc(N(Cc2cc(=O)[nH]c3ccccc23)C(=O)CCl)cc1 | ? | 2.1µM* | 23µM* | -98* | 2.1µM* | 3.3µM*
COc1cccc(/C=C/C(=O)OCC(=O)NCCC2=CCCCC2)c1 | 2% | ? | -4% | 20 | 23µM* | 3%
O=C(Nc1ccc(F)cc1F)C12CC3CC(CC(C3)C1)C2 | 22% | . | . | . | . | .
SMILES | 12-LOX inh | DT40 TDP1 CPT | HT1080 IDH1KD tx | IL-1B inflam inh | DT40 TDP1 no CPT | HT1080-NT tox
COC(=O)c1ccc(CSc2nc3ccccc3c(=O)n2Cc2ccco2)o1 | -2% | 23µM* | -11% | 3 | 16µM* | ?
Cn1c(SCc2coc(-c3cccs3)n2)nnc1-c1ccccc1F | -18% | . | . | . | . | .
S=C(NCCc1ccccc1)NC1CCCCCC1 | ? | 18µM* | -24% | 6 | ? | -8%
O=C(Nc1cn[nH]c1)C1CCN(c2ccc(Cl)nn2)CC1 | -26% | . | . | . | . | .
O=C(NCc1ccco1)c1cc([N+](=O)[O-])ccc1N1CCCCC1 | -18% | 16µM* | -7% | -17 | ? | -6%
CN(Cc1c(C(=O)N/N=C/c2cccc(O)c2)nnn1-c1nonc1N)C1CCCCC1 | 4% | -8% | 0% | -1 | -11% | 0%
CCN1C(=O)C(Cc2nc3ccccc3c(=O)n2-c2ccccc2)c2cc(Br)ccc21 (stereo not drawn) | ? | 5.8µM* | . | . | 5.8µM* | .
COc1ccc(/C=N/NC(=O)c2cc(-c3ccc(C)cc3C)nc3ccccc23)cc1COC(C)=O | -14% | ? | -16% | 0 | 1.5µM* | -4%
COc1ccc(-c2nc(NCc3cccc(OC)c3)c3ccccc3n2)cc1 | -2% | . | . | . | . | .
CCc1ccccc1N(C(=O)c1snc(C(N)=O)c1N)C(C(=O)NCC1CCCO1)c1ccc(N(C)C)cc1 (stereo not drawn) | -16% | ? | -12% | -2 | ? | -14%
CCCN(C)c1nccnc1OC1CCN(C(=O)c2ccc(F)cc2)C1 (stereo not drawn) | 46% | . | . | . | . | .
O=c1cc[nH]c2cccc(Cc3ccccc3)c12 | ? | ? | -14% | -9 | 13µM* | -10%
O=C(NNC(=O)c1cccc2ccccc12)c1ccccc1O | . | 15µM* | ? | 83 | ? | -11%
CCCNC(=O)CSc1nnc(C(=O)Nc2ccccc2)s1 | -1% | . | . | . | . | .
COc1cc(F)c(CN2CCN(C)C3(CCNC(=O)CC3)C2)c(F)c1 (stereo not drawn) | -11% | . | . | . | . | .
